MsrA inh – bovine MsrA enzyme inhibitors, primary screen, biochemical, absorbance, HTS; purified bovine MsrA, absorbance read-out; inhibition, % at 15.5 µM; hit rate 0.75% among 360,000; AID 651718, 2012; in the data active = inhibition above about 4.5%
HGIII-sPLA2 inh – human group III sPLA2 inhibitors, primary screen, biochemical, QFRET, BODIPY PC-A2 liposome substrate | Group 3 secretory phospholipase A2 (Homo sapiens), Q9NZ20 | QFRET BODIPY PC-A2 liposome hydrolysis, fluorescence | inhibition, % at 12.2 µM | hit rate 0.56% among 370,000;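 active = inhibition above mean plus 3 SD of compounds lying within the high and low control bounds, cut at about 19% in these data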
Target sequence (Q9NZ20 whole entry, looked up): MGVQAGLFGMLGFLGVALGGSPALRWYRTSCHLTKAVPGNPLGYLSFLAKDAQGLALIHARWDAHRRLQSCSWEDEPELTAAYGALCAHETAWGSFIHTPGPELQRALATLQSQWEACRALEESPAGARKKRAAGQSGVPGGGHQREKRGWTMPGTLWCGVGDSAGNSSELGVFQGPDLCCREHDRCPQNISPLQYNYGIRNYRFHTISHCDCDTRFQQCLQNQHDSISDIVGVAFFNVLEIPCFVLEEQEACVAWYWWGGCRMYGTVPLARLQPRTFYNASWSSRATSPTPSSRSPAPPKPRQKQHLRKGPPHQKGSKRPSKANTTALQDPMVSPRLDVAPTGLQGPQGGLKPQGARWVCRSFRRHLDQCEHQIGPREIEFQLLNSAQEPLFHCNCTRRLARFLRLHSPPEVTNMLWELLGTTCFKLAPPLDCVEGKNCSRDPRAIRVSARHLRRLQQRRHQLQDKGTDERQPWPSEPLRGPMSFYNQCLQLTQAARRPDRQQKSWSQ
rCAG RNA binder – binders of r(CAG) RNA repeats, primary screen, biochemical, fluorescence; r(CAG) RNA repeat, TO-PRO-1 dye displacement fluorescence; inhibition, % at 3 µM; hit rate 1.3% among 370,000;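 active = inhibition above the plate cutoff, the mean of all test compounds on that plate plus 3 SD, cut at about 35% in these data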;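 note: higher means more dye released from RNA so lower well fluorescence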
bovine MsrA act – bovine MsrA enzyme activators, primary screen, biochemical, absorbance, HTS; purified bovine MsrA, absorbance read-out; hit rate 0.3% among 360,000; activation, % at 10.6 µM; in the data active = activation above about 7.5%
rCAG bind conf – small molecules binding CAG repeat RNA – biochemical, fluorescence, confirmation. inhibition, % at 3 µM. shares compounds with rCAG RNA binder. hit rate 70% among 4,300. r(CAG) RNA repeat, TO-PRO-1 dye displacement fluorescence;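 active = inhibition above a per-plate cutoff, the mean inhibition of sample wells plus 3 SD, cut at about 35% in these data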;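 note: loss of TO-PRO-1 fluorescence as compound displaces dye from 1x1 AA loop RNA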
DNA CAG counter – displacement of TO-PRO-1 from CAG DNA duplex, counter-screen for rCAG RNA repeat binder project, biochemical, fluorescence, TO-PRO-1 dye, d(CAG) DNA oligo. hit rate 94% among 4,300. d(CAG) DNA oligo TO-PRO-1 dye displacement. inhibition, % at 3 µM. shares compounds with rCAG RNA binder;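 active = inhibition above its plate's cutoff, the mean test-well inhibition plus 3 SD, cut at about 4.8% in these data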;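 note: hits displace the dye from DNA and so lower well fluorescence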
Numbers stand for hits; . = inactive; / = no result given. In the library only some 2.8% were active in any assay of this set; here they are far more common.

SMILES	MsrA inh	HGIII-sPLA2 inh	rCAG RNA binder	bovine MsrA act	rCAG bind conf	DNA CAG counter
C/C(=N\NC(=O)c1ccccc1)c1cc2cc([N+](=O)[O-])ccc2oc1=O	.	.	50	.	44	15
O=c1c2cc(N3CCOCC3)ccc2[nH]c(=S)n1Cc1ccco1	.	.	.	.	/	/
COc1ccc(N2CCN(S(=O)(=O)c3cccc4nsnc34)CC2)cc1	.	.	.	.	/	/
COC(=O)CSc1nc2cc3c(cc2cc1C#N)OCO3	.	.	.	.	/	/
Cc1cc2oc(C(=O)Nc3c(C)n(C)n(-c4ccccc4)c3=O)c(C)c2cc1C	.	.	.	.	/	/
CCc1cccc(OCC(=O)Nc2ccc(C(=O)O)cc2NC(=O)COc2cccc(CC)c2)c1	.	.	78.0	.	71.5	35.5
CC(C)C(=O)NC(c1ccco1)c1ccc2cccnc2c1O (stereo not drawn)	.	.	.	.	/	/
COc1c(C(C)(C)C)cc(S(=O)(=O)N2c3ccccc3C[C@H]2C)cc1C(C)(C)C	/	.	/	/	/	/
Cc1c(Nc2nc3ccccc3nc2NS(=O)(=O)c2cccc(Cl)c2)c(=O)n(-c2ccccc2)n1C	.	.	52.4	.	47.9	15.1
O=C(NCCCNC(=O)c1ccccn1)c1cccc(F)c1	.	.	.	.	/	/
CC(=O)Nc1nc2ccc(S(=O)(=O)N3CCCCC3)cc2s1	.	.	.	.	/	/
Cc1csc(CNC(=O)CC2C(=O)NCCN2Cc2ccc(F)cc2Cl)n1 (stereo not drawn)	.	.	.	.	/	/
COc1ccccc1NC(=S)NCCc1ccccc1	.	.	.	.	/	/
CCOC(=O)c1ccccc1NC(=O)CN(c1ccccc1OCC)S(C)(=O)=O	.	.	.	.	/	/
O=C1c2ccccc2C(O)(c2ccccc2)N1c1ccc([N+](=O)[O-])cc1Cl (stereo not drawn)	.	.	40.4	.	40.5	10.2
COc1ccc(CN(CC(=O)NC2CCCCC2)C(=O)CCC(=O)Nc2nccs2)cc1	.	.	.	.	/	/
COc1ccc(Cl)cc1NC(=O)[C@@]1(CC(=O)O)CC(/C=C/c2ccccc2)=NO1	.	.	38.1	.	35.8	8.2
CCOc1ccc(C=Nn2c(-c3ccc(F)cc3)n[nH]c2=S)cc1	/	.	.	/	/	/
Cc1ccc(C2c3[nH]c4ccccc4c3C[C@H]3C(=O)N(c4ccccc4C(=O)N4CCC(C(=O)O)CC4)C(=O)N23)cc1 (stereo partly drawn)	.	.	.	.	/	/
Cc1ccc(-n2c(SC/C=C/c3ccccc3)nnc2-c2ccco2)cc1	/	.	.	/	/	/
O=C1OC(c2ccc3ccccc3c2O)(c2ccc3ccccc3c2O)c2ccccc21	.	.	63	.	70	35
O=C(NCC1CCCO1)C(=O)N/N=C/c1cc(Cl)ccc1O (stereo not drawn)	.	.	.	.	/	/
Cc1c(Cc2ccccc2)c(=O)oc2cc(OCC(=O)NC(Cc3ccc(Cl)cc3)C(=O)O)ccc12 (stereo not drawn)	.	.	52	.	66	25
Cc1cccc(NS(=O)(=O)c2nnc(NC(=O)C3CCCCC3)s2)c1	.	.	37.2	.	.	5.3
CCc1nnc(NS(=O)(=O)c2ccc(NC(=O)/C=C/c3ccccc3Cl)cc2)s1	.	.	86	.	82	54
SMILES	MsrA inh	HGIII-sPLA2 inh	rCAG RNA binder	bovine MsrA act	rCAG bind conf	DNA CAG counter
COc1ccccc1N1CN(S(=O)(=O)c2ccc(C)cc2)c2nc3ccccc3nc21	.	.	.	.	/	/
CCC(NC(=O)Cc1c(C)c2ccc(OC)c(C)c2oc1=O)C(=O)NC(Cc1ccc(Cl)cc1)C(=O)O (stereo not drawn)	.	.	36	.	41	8.8
Cc1c(NC(=O)c2ccccc2NS(=O)(=O)c2ccc(Br)cc2)c(=O)n(-c2ccccc2)n1C	.	.	41.8	.	46.9	13.9
Cc1ccc([C@H]2C(C(=O)O)=CC[C@@H](c3ccc(C)cc3)N2S(=O)(=O)c2ccc(C)cc2)cc1	.	.	76	.	67	30
N#Cc1c(-c2ccccc2)nc(SCC(=O)Nc2ccc(OC(F)(F)Cl)cc2)[nH]c1=O	.	.	90	.	85	58
COC(=O)c1c(NC(=O)CSc2n[nH]c(N)n2)sc(C)c1C	.	.	.	.	/	/
COc1cc(OC)cc(-c2c(-c3cccs3)c3cc(Br)ccc3n2C)c1	.	.	40.4	.	.	9.3
CSc1nsc2nc(=O)c(/C=C3\C(C)=Nc4ccc(C)cc43)c(N)n12	.	.	65.9	.	46.2	12.2
CN(CCO)c1nc(N)c2c(N)nc3c(c2c1C#N)CC(=O)N3Cc1cccs1	.	.	38.1	.	.	9.2
O=[N+]([O-])c1ccc(-c2csc(N3CCc4ccccc4C3)n2)cc1	.	.	.	.	/	/
Cc1cc(N2C(=O)C(O)=C(C(=O)c3cc4ccccc4o3)C2c2cccc(Br)c2)no1 (stereo not drawn)	.	.	69	.	79	46
COC(=O)c1sc(NC(=S)NNC(=O)c2c(Br)c(C)nn2C)c(C(=O)OC)c1C	.	.	69.2	.	90.1	70.1
Cc1cn2c(N)c(/C=C3\C=Nc4ccccc43)c(=O)nc2s1	.	.	.	.	/	/
O=S(=O)(Nc1nc2ccc(S(=O)(=O)N3CCCCC3)cc2s1)c1ccccc1	.	.	71.6	.	64.7	28.3
C/C(=N\NC(=O)c1ccc([N+](=O)[O-])cc1)c1cc2ccccc2oc1=O	.	.	.	.	/	/
COc1ccc(N2CCN(C(=O)c3cccc(N4C(=O)C5C6C=CC(C6)C5C4=O)c3)CC2)cc1 (stereo not drawn)	.	.	.	.	/	/
CC(C)(CO)N=Cc1c(O)[nH]c2ccccc12	/	/	/	.	/	/
C=CCn1c(SCc2ccc(Br)cc2F)nc2cc(C(=O)O)ccc2c1=O	.	.	57	.	60	22
COc1ccccc1-n1c(C)c(C(=O)O)c2cc(OC)c3ccccc3c21	.	.	41.4	.	.	5.6
O=C(CCN1CCN(c2ccccc2)CC1)N/N=C/c1ccc(O)c(O)c1O	.	.	56.5	.	45.0	20.9
CCOC(=O)C1=CC[C@@H](c2ccccc2)N(S(=O)(=O)c2ccc(C)cc2)[C@H]1c1ccccc1C	.	.	.	.	/	/
COC(=O)[C@H](CC(C)C)N(Cc1cn(Cc2ccc(C)cc2)nn1)S(=O)(=O)c1ccc(F)cc1Br	/	.	.	/	/	/
Cc1cc(C)c2oc(C(=O)Nc3ccc(S(=O)(=O)Nc4nccs4)cc3)cc(=O)c2c1	.	.	68	.	64	29
CCOc1ccccc1C(=O)Nc1ccc(S(=O)(=O)Nc2cc(OC)nc(OC)n2)cc1	.	.	50.9	.	.	7.6
CCn1cc(C2=NC(CC(C)C)CO2)c2ccccc21 (stereo not drawn)	.	.	.	.	/	/
N#CC(C(=O)Nc1ccccc1)=C1Nc2ccccc2N1	.	.	.	.	/	/

High-throughput results from PubChem BioAssay.
